Bioassay records (PubChem BioAssay)
Sampled rows, rich in hits. Any-hit rate of the full collection: about 2.5%.
UBC9 SUMO inh – inhibitors of in vitro SUMOylation cascade, primary screen, biochemical, HTRF, uHTS; HTRF SUMOylation assay, SAE1/SAE2 + UBC9; 290,000 compounds, 0.36% hits; inhibition, % at 35 µM; in the data active = inhibition above about 50%, passing the limit was not always enough; inconclusive = no clear call, values can overlap the other calls
PfM18AAP inh – PfM18AAP inhibitors, malaria aminopeptidase, primary screen, biochemical, QFRET, recombinant enzyme; M18 aspartyl aminopeptidase (Plasmodium falciparum 3D7); inhibition, % at 7.35 µM; AID 1822, 2009; 290,000 compounds, 1.2% hits; H-Glu-NHMec fluorogenic cleavage;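 active = inhibition above the campaign mean inhibition over all tested compounds plus 3 SD, cut at about 28% in these data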
HDAC3 inhib – HDAC3 deacetylase inhibitors, primary screen, biochemical, fluorescence, cell-free homogeneous | AID 2718, 2010 | Histone deacetylase 3 (Homo sapiens), O15379 | inhibition, % at 8.3 µM | 320,000 compounds, 0.15% hits | recombinant HDAC3, fluorogenic peptide/trypsin coupled; in the data active = inhibition above about 26%, passing the limit was not always enough; inconclusive = no clear call, values can overlap the other calls
Target sequence (O15379 whole entry, looked up): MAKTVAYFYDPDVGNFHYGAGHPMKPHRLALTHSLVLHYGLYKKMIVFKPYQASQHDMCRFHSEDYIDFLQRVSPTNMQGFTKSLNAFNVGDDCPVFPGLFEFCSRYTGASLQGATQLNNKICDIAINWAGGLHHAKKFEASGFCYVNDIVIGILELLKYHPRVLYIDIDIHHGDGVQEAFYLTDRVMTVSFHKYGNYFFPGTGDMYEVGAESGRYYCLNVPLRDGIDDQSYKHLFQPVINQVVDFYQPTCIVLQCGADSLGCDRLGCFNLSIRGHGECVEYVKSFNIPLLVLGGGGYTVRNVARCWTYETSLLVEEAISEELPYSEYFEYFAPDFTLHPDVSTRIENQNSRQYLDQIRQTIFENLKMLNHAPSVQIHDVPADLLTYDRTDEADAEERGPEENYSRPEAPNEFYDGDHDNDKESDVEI
p97 inhibitor – inhibitors of human p97 ATPase, primary screen, biochemical; AID 1481, 2009; recombinant p97 ATPase, Kinase-Glo ATP luminescence, 3 h; 220,000 compounds, 0.42% hits; inhibition, % at 8 µM; Transitional endoplasmic reticulum ATPase (Homo sapiens), P55072; in the data active = inhibition above about 15%
G6PDH CS – L. mesenteroides G6PDH inhibitors, counter-screen for G6PDH-coupled screening assays, biochemical, Leuconostoc mesenteroides enzyme | glucose-6-phosphate dehydrogenase [Leuconostoc mesenteroides] | Purified L. mesenteroides G6PDH, diaphorase/resazurin coupled fluorescence, 45 min | inhibition, % at 5 µM | 200,000 compounds, 0.12% hits | AID 1020, 2008; in the data active = inhibition above about 50%
PHOSPHO1 inh – PubChem AID 1565 | Phosphoethanolamine/phosphocholine phosphatase (Homo sapiens), Q8TCT1 | recombinant PHOSPHO1, absorbance phosphatase assay | inhibition, % at 13.3 µM | 290,000 compounds, 1.1% hits; in the data active = inhibition above about 60%
Target sequence (Q8TCT1 whole entry, looked up): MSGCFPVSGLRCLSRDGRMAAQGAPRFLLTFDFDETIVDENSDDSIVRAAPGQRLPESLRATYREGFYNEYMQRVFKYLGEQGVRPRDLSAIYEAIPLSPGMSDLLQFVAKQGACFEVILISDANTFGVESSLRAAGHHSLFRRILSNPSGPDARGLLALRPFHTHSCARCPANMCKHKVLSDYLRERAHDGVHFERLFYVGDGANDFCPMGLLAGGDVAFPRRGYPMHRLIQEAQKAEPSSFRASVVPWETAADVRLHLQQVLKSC
Each line names hits and unclear results; the compound was inactive in the other large screens.

COc1ccc(C2C3=C(CCCC3=O)Nc3c(-c4ccccc4)c(C)nn32)cc1 (configuration not stated)	UBC9 SUMO inh 51
COc1ccc(N2CCN(C(=O)c3cccnc3)CC2)c([N+](=O)[O-])c1	none
CCOc1ccc(S(=O)(=O)N(CC)CC(=O)NCc2ccccn2)cc1C	none (no result: p97 inhibitor, G6PDH CS)
FC(F)(F)c1nnc2c(Sc3ccccc3)nc3ccccc3n12	none
CCOC(=O)/C(C#N)=C1/CCCCCN1C	none
Cc1ccccc1NC(=O)CN1C(=O)COc2ccc(Cl)cc21	p97 inhibitor 15
COc1cc(CN2CCC(C(=O)NC3CCCC3)CC2)cc(Br)c1O	none
O=C(CS(=O)(=O)c1ccccc1)c1cc2cc(F)ccc2oc1=O	PfM18AAP inh 28.5 (no result: p97 inhibitor, G6PDH CS)
O=C(NCCN1CCOCC1)C(=O)NCC1OCCCN1S(=O)(=O)c1cc(F)ccc1F (configuration not stated)	none (no result: p97 inhibitor, G6PDH CS)
Brc1ccc(-c2cn3c(n2)SCC3)cc1	none
CC(C)S(=O)(=O)c1nsc2nc(=O)c(/C=C3\C=Nc4ccccc43)c(N)n12	none
CCOC(=O)c1nc(-c2ccccc2)oc1N1CCOCC1	none
COc1ccccc1-n1c(-c2ccc(NS(C)(=O)=O)cc2)n[nH]c1=S	HDAC3 inhib inconclusive, PHOSPHO1 inh 88
Cc1ccc(NC(=O)NNC(=O)Cn2nc(-c3ccccc3)c(-c3ccccc3)c(C#N)c2=O)cc1	p97 inhibitor 15
COc1ccc(O)c(C(=O)c2cc(C#N)c(=O)n(CC3CCCO3)c2)c1 (configuration not stated)	PHOSPHO1 inh 64
COc1cccc(-c2nc(C(=O)NCC3CCCO3)cc3c2[nH]c2ccccc23)c1 (configuration not stated)	none (no result: p97 inhibitor, G6PDH CS)
N#Cc1c(SCc2ccccc2)sc(C(=O)c2ccccc2)c1N	PHOSPHO1 inh 73.0
COC(=O)c1ccccc1NC(=O)c1sc(=S)n(C)c1N	PHOSPHO1 inh 90.1
COc1cc(CN2CCCC(C(=O)c3ccc4c5c(cccc35)CC4)C2)cc(OC)c1O (configuration not stated)	G6PDH CS 62.1
CC(C)(C)n1nnnc1C(c1cccnc1)N1CCOCC1 (configuration not stated)	none
Cc1nc(NC(=O)CCN2C(=O)C3CC=CCC3C2=O)sc1C (configuration not stated)	PHOSPHO1 inh 61 (no result: p97 inhibitor, G6PDH CS)
CCN(CC)S(=O)(=O)c1cccc(-c2n[nH]c(=S)n2/N=C/c2ccc(Br)cc2)c1	PHOSPHO1 inh 70
COc1ccccc1NC(=O)c1sc2ncn(CC(=O)Nc3ccccc3)c(=O)c2c1C	UBC9 SUMO inh 51 (no result: p97 inhibitor, G6PDH CS)
Nc1cc(N)c(OCC(F)(F)F)cc1OCC(F)(F)F	p97 inhibitor 19, G6PDH CS 51
O=C(/C=C/c1ccc(O)c(O)c1)c1ccc(S(=O)(=O)N2CCCCCC2)cc1	PfM18AAP inh 59.8
Clc1ccc2nc(CSc3nnc4ccccn34)cn2c1	PHOSPHO1 inh 60
O=C(COC(=O)c1cccc2c1C(=O)c1ccccc1C2=O)NC1CCCCC1	none
O=C(CN(c1cccc(C(F)(F)F)c1)S(=O)(=O)c1ccccc1)N1CCOCC1	none
CCCCCc1cc(=O)oc2c(C(CCN(CC)CC)c3ccc(N(C)C)cc3)c(OC)cc(OC)c12 (configuration not stated)	none (no result: PfM18AAP inh, p97 inhibitor, G6PDH CS)
O=c1c2ccccc2nc(-c2ccco2)n1CCc1ccc(O)cc1	none (no result: p97 inhibitor, G6PDH CS)
O/N=C/c1ccc2cccc(OCc3ccccc3)c2n1	none (no result: p97 inhibitor, G6PDH CS)
CCOc1ccc(N(CC(=O)N2CCOCC2)S(=O)(=O)c2ccc(F)cc2)cc1	none (no result: p97 inhibitor, G6PDH CS)
COC(=O)c1ccc(S(=O)(=O)N2CCCCCC2)cc1	none
CC(C)(C)C1=Nn2c(nnc2-c2n[nH]c3c2CCC3)SC1	PHOSPHO1 inh 68
COC(=O)c1ccc(C(=O)OC)c(NC(=O)COC(=O)CCOc2ccc(C)cc2)c1	none (no result: UBC9 SUMO inh, PfM18AAP inh, p97 inhibitor, G6PDH CS, PHOSPHO1 inh)
C=CC[n+]1c(-c2ccc(C)cc2)csc1Nc1ccc(NC(C)=O)cc1	none (no result: HDAC3 inhib)
NC(=O)c1c(N)sc2c1CCCC2	PHOSPHO1 inh 92.4
CC1(c2ccccc2)NC(=S)N2C1NC(=S)N2c1ccccc1 (configuration not stated)	PHOSPHO1 inh 61
COc1ccc(/C=C2/C(=O)N(c3ccccc3)N=C2C)cc1Br	none (no result: p97 inhibitor, G6PDH CS)
Cc1ccc(NC(=O)c2ccco2)c(NC(=O)C2CCCO2)c1 (configuration not stated)	none
Cc1nnc2sc(SCC(=O)N3CCC(C)CC3)nn2c1=O	PHOSPHO1 inh 65.8 (no result: p97 inhibitor, G6PDH CS)
O=c1[nH]c2cc3c(cc2cc1CN(Cc1cccnc1)Cc1nnnn1Cc1ccco1)OCCO3	PfM18AAP inh 28
Cc1ccc(NC(=O)Cn2ncc3c([nH]c4ccccc43)c2=O)cc1Cl	PHOSPHO1 inh 63 (no result: p97 inhibitor, G6PDH CS)
Cc1ccccc1N=C(NO)c1nonc1N	PfM18AAP inh 29
N#CC1=C(N)Oc2cc(N)ccc2C1c1cccnc1 (configuration not stated)	none
CCN(C(=O)COC(=O)c1oc2ccccc2c1C)c1c(N)n(Cc2ccccc2)c(=O)[nH]c1=O	none (no result: UBC9 SUMO inh, PfM18AAP inh, p97 inhibitor, G6PDH CS, PHOSPHO1 inh)
Cn1c(CCN2CCOCC2)nc2cc(NC(=O)c3cccs3)ccc21	PHOSPHO1 inh 64
Cc1onc(-c2ccccc2)c1C(=O)NCCSCc1ccco1	none (no result: UBC9 SUMO inh, PfM18AAP inh, p97 inhibitor, G6PDH CS, PHOSPHO1 inh)
O=C(Nc1cccc(Br)c1)c1cccc(OC(=S)N2CCOCC2)c1	none (no result: p97 inhibitor, G6PDH CS)
CCOC(=O)C1=C(c2ccccc2)N2CCN=C2S1	PfM18AAP inh 32.4 (no result: UBC9 SUMO inh, HDAC3 inhib, G6PDH CS, PHOSPHO1 inh)
CCNC(=S)NNC(=O)c1csc(C)c1	PfM18AAP inh 28
COCCNS(=O)(=O)c1ccc2c3c(cccc13)C(=O)N2C	UBC9 SUMO inh inconclusive
CCOC(=O)NN1C(=O)c2ccccc2NC1c1ccccn1 (configuration not stated)	PfM18AAP inh 30
COc1cc(C(=O)Nc2cccc(-n3cnnn3)c2)cc(OC)c1OC	none (no result: p97 inhibitor, G6PDH CS)
O=c1/c(=C/c2ccco2)sc2nc(-c3ccccc3Br)nn12	PHOSPHO1 inh 98
O=C(NCc1ccccn1)c1ccc(N2CCCC2)c([N+](=O)[O-])c1	PHOSPHO1 inh 63
CCS(=O)(=O)C1=NN2C(=N)/C(=C\c3ccc(OC(=O)c4ccco4)c(Br)c3)C(=O)N=C2S1	HDAC3 inhib 39.2 (no result: p97 inhibitor, G6PDH CS)
Nc1nc(Nc2ccccc2)nc(NC2CCCCC2)c1[N+](=O)[O-]	none (no result: p97 inhibitor, G6PDH CS)
COc1ccccc1N1CCN(Cc2cc(Br)c(O)c3ncccc23)CC1	PHOSPHO1 inh 78
CC(C)N1CCc2c(sc(NC(=O)CCS(=O)(=O)c3ccccc3)c2C#N)C1	none (no result: p97 inhibitor, G6PDH CS)
N#Cc1c(SCc2cccc(Cl)c2)sc(C(=O)c2ccccc2)c1N	PHOSPHO1 inh 61.9
